# Source: PubChem
# Most compounds without a hit are left out; they make up all but 12% or so of the library.
# hDAT+cocaine: human DAT dopamine uptake with cocaine, either direction. Q01959. LLC-PK1 hDAT cells, [14C]-dopamine uptake with cocaine IC80; actives deviate in either direction. B-score at 10 µM. 110,000 tested, 1.3% active. AID 449768;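 active = Z score or B-score, a plate-position-corrected score, falls beyond the plate's 99.7% confidence bounds, in either direction; inactive = both scores lie inside the 99.7% bounds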;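 also: scored against the spread of the other compound wells on the same plate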
# PostGolgi yeast: growth inhibition of a yeast mutant, post-Golgi transport screen; inhibition, % at 10 µM; 98,000 tested, 0.9% active; post-Golgi transport phenotypic cell assay;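 also: yeast cells grown in 1536-well plates; yeast grown about 18 h at 30C before absorbance read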
# PLAP act: activators of human placental alkaline phosphatase. P05187. purified PLAP enzyme, luminescent substrate read-out; stronger effect = higher value. activation fold at 20 µM. 96,000 tested, 1.2% active. AID 696; in the data active = activation fold above about 2
# Cav32 inh: inhibitors of human Cav3.2 T-type calcium channel. Cav3.2-expressing cells, Fluo-4 calcium fluorescence FDSS; stronger effect = lower value. B-score at 10 µM. 100,000 tested, 4% active;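 active = single-dose well whose peak fluorescence ratio is a statistical outlier from its plate by either plate-standardised score or position-corrected B-score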
# PostGolgi ctrl: yeast control strain growth, post-Golgi counter-screen; efflux-deficient yeast background strain, growth absorbance A615, 16 h; inhibition, % at 10 µM; 98,000 tested, 5% active
# D1 mod: allosteric modulators of human D1 dopamine receptor; 58,000 tested, 5.9% active; B-score at 10 µM; HEK293 D1, CRE-luciferase, dopamine EC30 potentiation; actives deviate in either direction;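 active = luminescence count or its row- and column-corrected plate score outside the 99.7% band of the plate's sample wells, on either side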
# * marks the source's active call; other numbers are inactive results; nt = not tested or not shown. Rule as the data show it, unless noted: active = inhibition above about 30%; inactive = the rest.
SMILES,hDAT+cocaine,PostGolgi yeast,PLAP act,Cav32 inh,PostGolgi ctrl,D1 mod
Cn1c(C(=O)N2CCCC(C(=O)NCc3ccc4c(c3)OCO4)C2)cc2sccc21 (stereo not drawn),0.12,4,1.5,-2.6,7,-0.41
O=C(Nc1nnc(-c2ccccc2Cl)o1)c1ccc(S(=O)(=O)N2CCCCCC2)cc1,0.018,8,1.9,-7.1*,8,0.004
O=C(NCC1CC1)c1cc(-c2ccccc2)nn1CC1CC(c2cccnc2)=NO1 (stereo not drawn),0.33,nt,nt,0.82,nt,nt
CC(C)CC(c1nnnn1C(C)C)N1CCN(c2ccccc2)CC1 (stereo not drawn),0.26,-7,1.2,-0.085,61*,nt
Cc1ccc(-c2nn(-c3ccccc3)c3[nH]c(=O)c(CNCc4ccccc4)cc23)cc1,-0.65,nt,nt,-3.6*,nt,nt
c1ccc2c(c1)ncn2CCCOc1ccc2c(c1)CCC2,2.2,-1,1.3,-2.6,34*,nt
O=C(OCCNc1ncc(C(F)(F)F)cc1Cl)c1ccc(S(=O)(=O)N2CCOCC2)cc1,0.59,-2,1.4,-0.56,25,-0.76
CCOC(=O)c1ccc(NC(=O)C(=O)NCc2ccncc2)cc1,-1.4,-5,0.9,0.68,2,nt
CC([NH2+][O-])C(C)(C)NO (stereo not drawn),-0.82,1,0.9,0.48,1,nt
Cc1ccc(C)c(N2CCN(C(=O)C3CCN(S(=O)(=O)c4c(C)noc4C)CC3)CC2)c1,nt,nt,nt,nt,nt,-0.0021
CC(C)C(=O)Nc1cccc(NC(=S)NC(=O)c2ccc([N+](=O)[O-])cc2)c1,-0.0049,1,1,-4*,7,nt
Cc1nc(SCC(=O)N2CCN(c3ccccc3)CC2)c2oc3ccccc3c2n1,0.26,0,1.5,-0.4,35*,-0.82
COc1cc(S(=O)(=O)N2CCN(c3ccccc3F)CC2)ccc1Cl,-0.41,1,0.8,-1.6,48*,-0.41
CC(C)(C)C(=O)[C@@H]1[C@@H]2C(=O)N(Cc3ccccc3)C(=O)[C@@H]2[C@H]2c3ccccc3C=CN12,2,11,1.4,-3.2,13,nt
C=CCc1ccc(OCCOCCOc2ccc(C)cc2[N+](=O)[O-])c(OC)c1,0.36,-4,1.3,-5.5*,11,nt
CCOC(=O)CC(=O)CSc1nc(N)c(C#N)c(-c2ccc(F)cc2)c1C#N,-0.24,-6,1.2,-0.3,19,-0.85
CCCCCCc1cc2cc(-c3nnc(-c4ccccc4OC)o3)c(=O)oc2cc1O,0.4,7,1,-4.2*,7,nt
Cc1ccc(S(=O)(=O)c2c(N)n(/N=C/c3ccco3)c3nc4ccccc4nc23)cc1,0.67,9,1.6,-2.1,41*,0.51
CCOC(=O)N1CCN(c2c(NCC3CCN(Cc4cccc(C)c4)CC3)c(=O)c2=O)CC1,0.32,4,1.4,-0.18,7,-0.18
O=C(COC(=O)C1CCN(S(=O)(=O)c2cccs2)CC1)c1cc2ccccc2o1,1,4,1,-1.2,12,0.12
COc1cc(C(=O)Nc2cccc(-c3nncn3C)c2)cc(OC)c1OC,1.4,4,1,-0.19,-1,-0.43
c1ccc(C2=Nn3c(nnc3-c3n[nH]c4c3CCC4)SC2)cc1,0.33,10,1.4,nt,3,-3.6*
O=C(CSc1nnc(-c2ccco2)n1Cc1ccccc1)c1ccc(F)cc1,-0.026,-4,1.3,-1.4,32*,-0.86
CCOc1ccc(CNc2nc3ccccc3n2CCN2CCOCC2)cc1,0.15,nt,nt,1.6,nt,nt
COCCCNC(=S)NNC(=O)c1cccnc1,0.55,-3,2.7*,1.2,7,nt
SMILES,hDAT+cocaine,PostGolgi yeast,PLAP act,Cav32 inh,PostGolgi ctrl,D1 mod
CC(=O)n1nc(-c2ccccc2)nc1NCc1ccc(F)cc1,-1.7,-19,1.5,-4.6*,-1,0.53
CN(C)CCN1C(=O)C(=O)/C(=C(/O)c2ccc(OCc3ccccc3)cc2)C1c1ccncc1 (stereo not drawn),-0.32,3,1.2,0.0085,2,1.9
CCOc1ccc(CN(C(=O)c2oc3cc(C)ccc3c2C)C2CCS(=O)(=O)C2)cc1 (stereo not drawn),0.05,4,1.5,-1.6,35*,nt
CCc1ccc(N/C(SCc2cccc(F)c2)=C(/C#N)C(=O)NCc2ccco2)cc1,0.58,15,0.9,-3.6*,-4,-0.8
COCc1cc(=O)[nH]c(Nc2nc(C)c3cc(OC)ccc3n2)n1,nt,8,2.1*,nt,5,nt
CC(C)C(NC(=O)OCc1ccccc1)C(=O)NCC(=O)OC(C)(C)C (stereo not drawn),-0.0039,-3,1,1.1,-9,0.84
Cc1c(O)ccc(-c2[nH]ncc2-c2nc3ccccc3s2)c1O,-0.057,14,2.2*,-0.73,-1,nt
CCOC(=O)/C(C#N)=C\C1=C(N2CCCC2)CC(C)(CC)OC1 (stereo not drawn),-0.32,nt,nt,2.3,nt,nt
CCCC(C)C(=O)Nc1nc(C)c(-c2csc(Nc3ccc(Cl)cc3)n2)s1 (stereo not drawn),1.1,0,1.2,-1.2,34*,nt
Cc1oc2c(c1C(=O)Nc1ccc(C(=O)O)cc1)CCCC2,1,3,1.2,0.056,-10,nt
